# Source: PubChem BioAssay AID624288 (National Center for Advancing Translational Sciences (NCATS), 2012)
# Out of some 340,000 compounds screened, about 1,400 (0.41%) were called active. About 4% were inconclusive and are not listed. The list comes from a sample in which actives are over-represented; it also holds similar structures and randomly drawn compounds. Values without a mark were called inactive. Calls come from the whole dose curve; cell line not stated here.
# Experiment: qHTS for Antagonists of gsp, the Etiologic Mutation Responsible for Fibrous Dysplasia/McCune-Albright Syndrome: qHTS; note: nearly all actives have a fitted effect of over 65% in size
# Settings: gsp-mutant cells, cAMP HTRF, 30 min; series mostly up to 76.9 µM; activity change, negative = inhibition: at the top concentration
# Excerpt: McCune-Albright syndrome (MAS) is a rare disease caused by somatic mutations in Gsgsp), a widely expressed protein central in signal transduction from G-coupled protein receptors (GPCRs). The disease symptoms are diverse, owing to the fact that the patients are mosaics with varying degrees of tissue involvement. Greater than 90% of the mutations in Gs in MAS occur at the R201 position and are equally divided between R201H and R201C. The R201 residue is central in the intrinsic GTPase activity of Gs and the H and C mutations lead to loss of, or impairment of, the GTPase activity. The intrinsic GTPase activity is necessary to terminate the interaction between Gs and adenylate cyclase, and to terminate the cAMP-mediated signaling of the given GPCR pathway. Thus, these activating mutations lead to ligand-independent activation of GPCR pathways. The tissue phenotype is determined by the role of Gs in the function of a given cell, and excess Gs/cAMP signaling in that cell. For example, pituitary somatotrophs overproduce growth hormone in a growth hormone releasing hormone-independent fashion, and gigantism/acromegaly ensues. Skeletal stem cells in the bone marrow behave as if they are under constant parathyroid hormone stimulation and fail to differentiate into osteoblasts and osteocytes, and proliferate as immature osteogenic cells and lead to the marrow fibrosis of fibrous dysplasia of bone. The goal of this project is to identify molecules with inhibitory activity at gsp mutations that will not only allow for in-depth study of the underlying molecular and cellular pathophysiology, but also serve as compounds from which drugs to treat FD/MAS can be developed NIH Chemical Genomics Center [NCGC] NIH Molecular Libraries Probe Centers Network [MLPCN] MLPCN Grant: IRP-FT-DE-2011-01 Assay Submitter (PI): Michael Collins, NIDCR
# 1.#Seed 2000 cells/well in 6 ul DMEM 10% FBS, 1% Pen/Strep, 0.5 mg/ml G418 2.#Incubate 16-24 hr at 37C, 5% CO2, 95% humidity 3.#Aspirate leaving 1 ul residual volume 4.#Dispense 5 ul/well DPBS + 1 mM CaCl2, 0.5 mM MgCl2, 0.05% BSA, 0.005% Tween 20 5.#Aspirate leaving 2 ul residual volume 6.#Dispense 23 nl/well compounds in DMSO 7.#Dispense 1 ul/well 300 uM Ro-20174 in DMEM 10% FBS 8.#Incubate 30 min at 37C, 5% CO2, 95% humidity 9.#Dispense 1.5 ul/well HTRF reagent: cAMP-d2 in lysis buffer 10.#Dispense 1.5 ul/well HTRF reagent: anti-cAMP antibody-K in lysis buffer 11.#Incubate 30 min at room temperature 12.#Detect HTRF signal using EnVision plate reader
# % is set by controls: 0 for no effect and ±100 for the full control effect; potency is the fitted concentration of half-maximal effect.
Structure (SMILES),Potency,"activity change, negative = inhibition [%]"
COc1ccc(-n2c(-c3ccccc3)nc3ccccc3c2=O)cc1,,-9.38
CC1=CC(=Cc2sc3ccccc3[n+]2C)C=C(C)O1,44.7 µM (active),
CCC(=O)CC(c1ccc([N+](=O)[O-])cc1)c1c(O)c2ccccc2oc1=O (stereo not given),31.6 µM (active),
Cc1ccc(-n2c(-c3ccc([N+](=O)[O-])cc3)nc3ccccc3c2=O)cc1,,-12.7
C=CCn1c(O)c(/C=N/N2CCOCC2)c(=O)[nH]c1=S,,-6.96
CC(=O)OC1C2(CC3N4C(=O)C5(CO)SSC4(CC31O)C(=O)N5C)OC(C)C(C)(C)C2=O (stereo not given),,4.27
CC[C@H]1CN2CCc3cc(OC)c(OC)cc3[C@@H]2C[C@@H]1C[C@H]1NCCc2cc(OC)c(OC)cc21,,-7.25
CN(C)C(=O)NC(O)C(Cl)(Cl)Cl (stereo not given),,7.94
COC(=O)C1=C(c2c(C)noc2C)C[C@@H]2CC[C@H]1N2C(=O)NCc1ccc2c(c1)OCO2,,4.81
COc1cc(C(c2c(O)c3ccccc3oc2=O)c2c(C)n(C)n(-c3ccccc3)c2=O)ccc1O (stereo not given),,19.4
